Data as given in the supplement of paper PMC3898565.
± gives the uncertainty stated by the source.

Tested on: U87
Assay: cell viability relative to vehicle control; higher = less growth inhibition (less active)
Conditions: 10 µM; 72 h
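Also: viable cell number estimated from Alamar Blue fluorescence read at 560/90, part of a single-dose primary screen of an FDA-approved drug library.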

SMILES | cell viability [%]
C[C@@H]1O[C@@H](OC[C@H]2O[C@@H](Oc3c(-c4ccc(O)c(O)c4)oc4cc(O)cc(O)c4c3=O)[C@H](O)[C@@H](O)[C@@H]2O)[C@H](O)[C@H](O)[C@H]1O | 91.89 ± 0.76
Nc1nc2ccc(OC(F)(F)F)cc2s1 [Riluzole] | 98.1 ± 1.5
O=c1[nH]cnc2c1ncn2[C@H]1CC[C@@H](CO)O1 | 105 ± 2.5
C[C@H]1O[C@H](O[C@H]2[C@H](O)[C@@H](O)[C@@H](O[C@H]3[C@H](O)[C@@H](O)C(O)O[C@@H]3CO)O[C@@H]2CO)[C@H](O)[C@@H](O)[C@@H]1N[C@H]1C=C(CO)[C@@H](O)[C@H](O)[C@H]1O (some centres undefined) | 102.6 ± 0.92
Cc1occc(=O)c1O | 106 ± 1.4
CCCCc1nc(Cl)c(CO)n1Cc1ccc(-c2ccccc2-c2nnn[nH]2)cc1 [LOSARTAN Potassium] | 107 ± 1.9
CC(=O)N1CCN(c2ccc(OCC3COC(Cn4ccnc4)(c4ccc(Cl)cc4Cl)O3)cc2)CC1 (centres undefined) [Ketoconazole] | 94.3 ± 13
COC(=O)C[C@](O)(CCCC(C)(C)O)C(=O)O[C@@H]1C(OC)=C[C@]23CCCN2CCc2cc4c(cc2[C@H]13)OCO4 | 10.3 ± 0.73
O=C(CCCN1CC=C(n2c(=O)[nH]c3ccccc32)CC1)c1ccc(F)cc1 | 106 ± 1.7
Cc1cccc(C)c1NC(=O)C1CCCCN1C (centres undefined) | 106 ± 0.63
NC1CCN(c2cccc(Cl)n2)CC1 | 97.7 ± 4
CC(C)Oc1ccc2c(=O)c(-c3ccccc3)coc2c1 | 101 ± 2.6
CCC1=C(C)CN(C(=O)NCCc2ccc(S(=O)(=O)NC(=O)N[C@H]3CC[C@H](C)CC3)cc2)C1=O | 105 ± 2.2
CN[C@H]1CC[C@@H](c2ccc(Cl)c(Cl)c2)c2ccccc21 [Sertraline] | 34.2 ± 3.8
CC(C)(O)c1ccccc1CC[C@@H](SCC1(CC(=O)O)CC1)c1cccc(/C=C/c2ccc3ccc(Cl)cc3n2)c1 | 101.8 ± 0.94
C[C@]12CC[C@@H]3c4ccc(O)cc4CC[C@H]3[C@@H]1CC[C@@H]2O | 97.2 ± 2.4
CCOC(=O)OC(C)OC1=C(C(=O)Nc2ccccn2)N(C)S(=O)(=O)c2ccccc21 (centres undefined) | 107 ± 1.1
Cc1nc2n(c(=O)c1CCN1CCC(c3noc4cc(F)ccc34)CC1)CCCC2 | 108 ± 1.7
CNNCc1ccc(C(=O)NC(C)C)cc1 [Procarbazine] | 104.4 ± 0.86
CC(C)(C)NCC(O)c1ccc(O)c(CO)c1 (centres undefined) | 98.8 ± 8.3

SMILES | cell viability [%]
CN(C)CC[C@@H](c1ccc(Br)cc1)c1ccccn1 | 104.1 ± 0.82
CC(C)C[C@H](NC(=O)[C@@H](COC(C)(C)C)NC(=O)[C@H](Cc1ccc(O)cc1)NC(=O)[C@H](CO)NC(=O)[C@H](Cc1c[nH]c2ccccc12)NC(=O)[C@H](Cc1cnc[nH]1)NC(=O)[C@@H]1CCC(=O)N1)C(=O)N[C@@H](CCCNC(=N)N)C(=O)N1CCC[C@H]1C(=O)NNC(N)=O | 101.1 ± 0.58
CCN1CCCC1CNC(=O)c1cc(S(=O)(=O)CC)c(N)cc1OC (centres undefined) [Amisulpride] | 101.2 ± 0.96
Cc1c(O)c(=O)ccn1C | 102 ± 5.2
CCCCc1oc2ccccc2c1C(=O)c1cc(I)c(OCCN(CC)CC)c(I)c1 [Amiodarone] | 105 ± 1.1
O=C1[C@H]2CCCC[C@H]2C(=O)N1CCCCN1CCN(c2nsc3ccccc23)CC1 | 102 ± 2.2
Nc1[nH]c(=O)ncc1F | 102 ± 1.7
CCN1CCC[C@H]1CNC(=O)c1c(O)c(Cl)cc(Cl)c1OC [Raclopride] | 99.9 ± 6.5
O=C1Nc2ccc(Cl)cc2[C@@](C#CC2CC2)(C(F)(F)F)O1 | 107 ± 1.1
NNCCc1ccccc1 | 104.4 ± 0.9
CCCCC1=NC2(CCCC2)C(=O)N1Cc1ccc(-c2ccccc2-c2nnn[nH]2)cc1 | 98 ± 3.2
CCCc1c(OCCCCc2nnn[nH]2)ccc(C(C)=O)c1O | 104 ± 1.5
CCOC(=O)[C@H](CCc1ccccc1)N[C@@H](C)C(=O)N1[C@H](C(=O)O)C[C@@H]2CCC[C@@H]21 | 101 ± 1.5
COc1ccc(-c2cc(=O)c3c(OC)c(OC)c(OC)c(OC)c3o2)cc1OC [Nobiletin] | 104.9 ± 0.98
O=C(O)/C=C/c1ccc(Cn2ccnc2)cc1 [ozagrel] | 104 ± 1.2
CCCN[C@H]1CCc2nc(N)sc2C1 [Pramipexole] | 92.5 ± 8.8
Cc1nccn1CC1CCc2c(c3ccccc3n2C)C1=O (centres undefined) [Ondansetron] | 99.8 ± 1.5
COc1cc(C(=O)NC2CCCNC2)cc(OC)c1OC (centres undefined) | 101 ± 4.2
C[C@]12CC[C@@H]3c4ccc(OS(=O)(=O)O)cc4CC[C@H]3[C@@H]1CCC2=O | 110.8 ± 0.43
